Test results published in publication PMC11006913.
Positions count from the first letter of the chain named.

Key:
Assay in all cases: PBM; 200 nM protein, PBS
Details in all cases: dsDNA, one strand shown
[1] = target: HOXB9 (Homo sapiens, UniProt P17482 171-250, T197M)
[2] = target: HOXC9 (Homo sapiens, UniProt P31274 178-260, K195R)
[3] = target: HOXB9 (Homo sapiens, UniProt P17482 171-250)
[4] = target: HOXC9 (Homo sapiens, UniProt P31274 178-260)
[5] = target: HOXC9 (Homo sapiens, UniProt P31274 178-260, R193K)
Chain of HOXC9 (Homo sapiens, UniProt P31274 178-260, R193K) (P31274 178-260 R193K): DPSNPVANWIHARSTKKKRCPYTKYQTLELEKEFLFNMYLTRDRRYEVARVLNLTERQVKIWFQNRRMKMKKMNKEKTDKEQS

[6] = target: HOXB9 (Homo sapiens, UniProt P17482 171-250, R186Q)
Chain of HOXB9 (Homo sapiens, UniProt P17482 171-250, R186Q) (P17482 171-250 R186Q): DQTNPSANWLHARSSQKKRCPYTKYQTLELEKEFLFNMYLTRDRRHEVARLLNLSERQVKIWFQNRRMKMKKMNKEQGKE

[7] = target: HOXC9 (Homo sapiens, UniProt P31274 178-260, R222W)
Chain of HOXC9 (Homo sapiens, UniProt P31274 178-260, R222W) (P31274 178-260 R222W): as the sequence (P31274 178-260 R193K) above, with K16R, R45W counted along it

[8] = target: HOXC10 (Homo sapiens, UniProt Q9NYD6 254-340)
Chain of HOXC10 (Homo sapiens, UniProt Q9NYD6 254-340) (Q9NYD6 254-340): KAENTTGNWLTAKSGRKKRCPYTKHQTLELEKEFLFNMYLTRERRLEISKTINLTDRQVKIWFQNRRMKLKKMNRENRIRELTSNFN

[9] = target: HOXC10 (Homo sapiens, UniProt Q9NYD6 254-340, K271E)
Chain of HOXC10 (Homo sapiens, UniProt Q9NYD6 254-340, K271E) (Q9NYD6 254-340 K271E): as the sequence (Q9NYD6 254-340) above, with K18E counted along it

[10] = target: HOXA7 (Homo sapiens, UniProt P31268 116-202)
Chain of HOXA7 (Homo sapiens, UniProt P31268 116-202) (P31268 116-202): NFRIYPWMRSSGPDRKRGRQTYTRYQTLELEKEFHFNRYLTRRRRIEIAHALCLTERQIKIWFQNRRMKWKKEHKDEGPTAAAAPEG

[11] = target: HOXA7 (Homo sapiens, UniProt P31268 116-202, W177C)
Chain of HOXA7 (Homo sapiens, UniProt P31268 116-202, W177C) (P31268 116-202 W177C): as the sequence (P31268 116-202) above, with W62C counted along it

[12] = target: T1, PAX4 (Homo sapiens, UniProt O43316 9-242, R200K)
T1 sequence: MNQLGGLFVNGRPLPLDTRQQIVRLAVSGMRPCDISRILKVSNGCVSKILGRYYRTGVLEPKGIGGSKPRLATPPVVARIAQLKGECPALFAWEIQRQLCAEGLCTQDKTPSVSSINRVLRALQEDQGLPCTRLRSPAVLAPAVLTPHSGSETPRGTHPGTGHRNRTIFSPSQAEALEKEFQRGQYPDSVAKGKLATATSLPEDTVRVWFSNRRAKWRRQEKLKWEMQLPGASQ

[13] = target: T2, PAX4 (Homo sapiens, UniProt O43316 9-242)
T2 sequence: T1 sequence with K192R

[14] = target: T3, PAX4 (Homo sapiens, UniProt O43316 9-242, R200Q)
T3 sequence: T1 sequence with K192Q

[15] = target: T4, PAX4 (Homo sapiens, UniProt O43316 9-242, F177V)
T4 sequence: T1 sequence with F169V, K192R

[16] = target: T5, PAX4 (Homo sapiens, UniProt O43316 9-242, F177Y)
T5 sequence: T1 sequence with F169Y, K192R

[17] = target: T6, PAX4 (Homo sapiens, UniProt O43316 9-242, R227W)
T6 sequence: T1 sequence with K192R, R219W

[18] = target: HOXB6 (Homo sapiens, UniProt P17509 132-218, K202E)
Chain of HOXB6 (Homo sapiens, UniProt P17509 132-218, K202E) (P17509 132-218 K202E): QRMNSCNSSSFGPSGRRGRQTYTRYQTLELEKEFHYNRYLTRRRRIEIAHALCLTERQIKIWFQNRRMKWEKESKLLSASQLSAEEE

[19] = target: T7, NKX2-6 (Homo sapiens, UniProt A6NCS4 118-204, R150C)
T7 sequence: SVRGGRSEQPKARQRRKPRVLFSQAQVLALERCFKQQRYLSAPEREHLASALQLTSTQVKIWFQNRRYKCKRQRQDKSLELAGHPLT

[20] = target: HOXB6 (Homo sapiens, UniProt P17509 132-218)
Chain of HOXB6 (Homo sapiens, UniProt P17509 132-218) (P17509 132-218): as the sequence (P17509 132-218 K202E) above, with E71K counted along it

[21] = target: MSX2 (Homo sapiens, UniProt P35548 130-214, R199I)
Chain of MSX2 (Homo sapiens, UniProt P35548 130-214, R199I) (P35548 130-214 R199I): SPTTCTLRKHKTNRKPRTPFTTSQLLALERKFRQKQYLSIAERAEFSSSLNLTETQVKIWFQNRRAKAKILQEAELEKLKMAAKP

[22] = target: ALX3 (Homo sapiens, UniProt O95076 139-225, N203Q)
Chain of ALX3 (Homo sapiens, UniProt O95076 139-225, N203Q) (O95076 139-225 N203Q): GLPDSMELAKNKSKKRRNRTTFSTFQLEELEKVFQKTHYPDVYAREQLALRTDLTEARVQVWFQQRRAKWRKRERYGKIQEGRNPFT

[23] = target: MSX2 (Homo sapiens, UniProt P35548 130-214)
Chain of MSX2 (Homo sapiens, UniProt P35548 130-214) (P35548 130-214): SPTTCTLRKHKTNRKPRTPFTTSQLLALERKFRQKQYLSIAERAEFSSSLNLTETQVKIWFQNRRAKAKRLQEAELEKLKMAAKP

[24] = target: ALX3 (Homo sapiens, UniProt O95076 139-225)
Chain of ALX3 (Homo sapiens, UniProt O95076 139-225) (O95076 139-225): as the sequence (O95076 139-225 N203Q) above, with Q65N counted along it

[25] = target: ALX3 (Homo sapiens, UniProt O95076 139-225, L168Q)
Chain of ALX3 (Homo sapiens, UniProt O95076 139-225, L168Q) (O95076 139-225 L168Q): as the sequence (O95076 139-225 N203Q) above, with L30Q, Q65N counted along it

[26] = target: ALX3 (Homo sapiens, UniProt O95076 139-225, L168V)
Chain of ALX3 (Homo sapiens, UniProt O95076 139-225, L168V) (O95076 139-225 L168V): as the sequence (O95076 139-225 N203Q) above, with L30V, Q65N counted along it

[27] = target: MSX2 (Homo sapiens, UniProt P35548 130-214, F161Y)
Chain of MSX2 (Homo sapiens, UniProt P35548 130-214, F161Y) (P35548 130-214 F161Y): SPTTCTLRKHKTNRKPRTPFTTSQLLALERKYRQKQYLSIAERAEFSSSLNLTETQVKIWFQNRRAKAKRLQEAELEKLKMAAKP

[28] = target: ALX3 (Homo sapiens, UniProt O95076 139-225, N203S)
Chain of ALX3 (Homo sapiens, UniProt O95076 139-225, N203S) (O95076 139-225 N203S): as the sequence (O95076 139-225 N203Q) above, with Q65S counted along it

Chain of HOXC9 (Homo sapiens, UniProt P31274 178-260, K195R) (P31274 178-260 K195R): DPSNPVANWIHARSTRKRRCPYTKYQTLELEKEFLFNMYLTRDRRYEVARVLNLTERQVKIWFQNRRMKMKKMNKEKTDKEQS
Chain of HOXB9 (Homo sapiens, UniProt P17482 171-250) (P17482 171-250): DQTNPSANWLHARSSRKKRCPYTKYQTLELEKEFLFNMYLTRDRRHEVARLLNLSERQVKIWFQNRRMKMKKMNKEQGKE
Chain of HOXB9 (Homo sapiens, UniProt P17482 171-250, T197M) (P17482 171-250 T197M): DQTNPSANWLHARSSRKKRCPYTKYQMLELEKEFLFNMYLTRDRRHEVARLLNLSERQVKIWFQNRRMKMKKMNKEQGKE
Chain of HOXC9 (Homo sapiens, UniProt P31274 178-260) (P31274 178-260): as the sequence (P31274 178-260 R193K) above, with K16R counted along it

## ATAAAATG
[1]
  binding signal: 9.81 upbm affinity estimate (log intensity, higher = more binding, comparable within an allelic series)
[2]
  binding signal: 12.5 upbm affinity estimate (log intensity, higher = more binding, comparable within an allelic series)
[3]
  binding signal: 11.7 upbm affinity estimate (log intensity, higher = more binding, comparable within an allelic series)
[4]
  binding signal: 12.6 upbm affinity estimate (log intensity, higher = more binding, comparable within an allelic series)
[5]
  binding signal: 12.6 upbm affinity estimate (log intensity, higher = more binding, comparable within an allelic series)
[6]
  binding signal: 11.6 upbm affinity estimate (log intensity, higher = more binding, comparable within an allelic series)
[7]
  binding signal: 11 upbm affinity estimate (log intensity, higher = more binding, comparable within an allelic series)

## AGTCGTTA
[1]
  binding signal: 10 upbm affinity estimate (log intensity, higher = more binding, comparable within an allelic series)
[8]
  binding signal: 12.2 upbm affinity estimate (log intensity, higher = more binding, comparable within an allelic series)
[9]
  binding signal: 12.1 upbm affinity estimate (log intensity, higher = more binding, comparable within an allelic series)

## CTAGGCTC
[1]
  binding signal: 8.49 upbm affinity estimate (log intensity, higher = more binding, comparable within an allelic series)
[10]
  binding signal: 8.33 upbm affinity estimate (log intensity, higher = more binding, comparable within an allelic series)
[3]
  binding signal: 8.52 upbm affinity estimate (log intensity, higher = more binding, comparable within an allelic series)
[6]
  binding signal: 8.53 upbm affinity estimate (log intensity, higher = more binding, comparable within an allelic series)
[11]
  binding signal: 8.41 upbm affinity estimate (log intensity, higher = more binding, comparable within an allelic series)

## GGTCCCGA
[1]
  binding signal: 8.6 upbm affinity estimate (log intensity, higher = more binding, comparable within an allelic series)
[2]
  binding signal: 9.69 upbm affinity estimate (log intensity, higher = more binding, comparable within an allelic series)
[3]
  binding signal: 8.47 upbm affinity estimate (log intensity, higher = more binding, comparable within an allelic series)
[4]
  binding signal: 9.62 upbm affinity estimate (log intensity, higher = more binding, comparable within an allelic series)
[5]
  binding signal: 9.59 upbm affinity estimate (log intensity, higher = more binding, comparable within an allelic series)
[6]
  binding signal: 8.44 upbm affinity estimate (log intensity, higher = more binding, comparable within an allelic series)
[7]
  binding signal: 9.74 upbm affinity estimate (log intensity, higher = more binding, comparable within an allelic series)

## CCCGCGGC
[1]
  binding signal: 8.53 upbm affinity estimate (log intensity, higher = more binding, comparable within an allelic series)
[12]
  binding signal: 9.28 upbm affinity estimate (log intensity, higher = more binding, comparable within an allelic series)
[13]
  binding signal: 9.32 upbm affinity estimate (log intensity, higher = more binding, comparable within an allelic series)
[3]
  binding signal: 8.39 upbm affinity estimate (log intensity, higher = more binding, comparable within an allelic series)
[14]
  binding signal: 9.34 upbm affinity estimate (log intensity, higher = more binding, comparable within an allelic series)
[15]
  binding signal: 9.09 upbm affinity estimate (log intensity, higher = more binding, comparable within an allelic series)
[16]
  binding signal: 9.18 upbm affinity estimate (log intensity, higher = more binding, comparable within an allelic series)
[6]
  binding signal: 8.48 upbm affinity estimate (log intensity, higher = more binding, comparable within an allelic series)
[17]
  binding signal: 9.24 upbm affinity estimate (log intensity, higher = more binding, comparable within an allelic series)

## CCGCTCCG
[1]
  binding signal: 8.44 upbm affinity estimate (log intensity, higher = more binding, comparable within an allelic series)
[2]
  binding signal: 9.63 upbm affinity estimate (log intensity, higher = more binding, comparable within an allelic series)
[3]
  binding signal: 8.59 upbm affinity estimate (log intensity, higher = more binding, comparable within an allelic series)
[4]
  binding signal: 9.73 upbm affinity estimate (log intensity, higher = more binding, comparable within an allelic series)
[5]
  binding signal: 9.74 upbm affinity estimate (log intensity, higher = more binding, comparable within an allelic series)
[6]
  binding signal: 8.66 upbm affinity estimate (log intensity, higher = more binding, comparable within an allelic series)
[7]
  binding signal: 9.7 upbm affinity estimate (log intensity, higher = more binding, comparable within an allelic series)

## AGGCCTGG
[1]
  binding signal: 8.45 upbm affinity estimate (log intensity, higher = more binding, comparable within an allelic series)
[18]
  binding signal: 8.94 upbm affinity estimate (log intensity, higher = more binding, comparable within an allelic series)
[3]
  binding signal: 8.43 upbm affinity estimate (log intensity, higher = more binding, comparable within an allelic series)
[19]
  binding signal: 9.48 upbm affinity estimate (log intensity, higher = more binding, comparable within an allelic series)
[6]
  binding signal: 8.44 upbm affinity estimate (log intensity, higher = more binding, comparable within an allelic series)
[20]
  binding signal: 8.97 upbm affinity estimate (log intensity, higher = more binding, comparable within an allelic series)

## CTCACGGC
[1]
  binding signal: 8.44 upbm affinity estimate (log intensity, higher = more binding, comparable within an allelic series)
[8]
  binding signal: 10 upbm affinity estimate (log intensity, higher = more binding, comparable within an allelic series)
[3]
  binding signal: 8.41 upbm affinity estimate (log intensity, higher = more binding, comparable within an allelic series)
[21]
  binding signal: 9.58 upbm affinity estimate (log intensity, higher = more binding, comparable within an allelic series)
[22]
  binding signal: 7.72 upbm affinity estimate (log intensity, higher = more binding, comparable within an allelic series)
[9]
  binding signal: 10 upbm affinity estimate (log intensity, higher = more binding, comparable within an allelic series)
[23]
  binding signal: 9.43 upbm affinity estimate (log intensity, higher = more binding, comparable within an allelic series)
[24]
  binding signal: 7.47 upbm affinity estimate (log intensity, higher = more binding, comparable within an allelic series)
[25]
  binding signal: 7.78 upbm affinity estimate (log intensity, higher = more binding, comparable within an allelic series)
[6]
  binding signal: 8.46 upbm affinity estimate (log intensity, higher = more binding, comparable within an allelic series)
[26]
  binding signal: 7.81 upbm affinity estimate (log intensity, higher = more binding, comparable within an allelic series)
[27]
  binding signal: 9.43 upbm affinity estimate (log intensity, higher = more binding, comparable within an allelic series)
[28]
  binding signal: 7.72 upbm affinity estimate (log intensity, higher = more binding, comparable within an allelic series)

## AGCCGCAG
[1]
  binding signal: 8.34 upbm affinity estimate (log intensity, higher = more binding, comparable within an allelic series)
[12]
  binding signal: 9.2 upbm affinity estimate (log intensity, higher = more binding, comparable within an allelic series)
[13]
  binding signal: 9.21 upbm affinity estimate (log intensity, higher = more binding, comparable within an allelic series)
[3]
  binding signal: 8.11 upbm affinity estimate (log intensity, higher = more binding, comparable within an allelic series)
[21]
  binding signal: 9.46 upbm affinity estimate (log intensity, higher = more binding, comparable within an allelic series)
[14]
  binding signal: 9.21 upbm affinity estimate (log intensity, higher = more binding, comparable within an allelic series)
[15]
  binding signal: 9.11 upbm affinity estimate (log intensity, higher = more binding, comparable within an allelic series)
[23]
  binding signal: 9.43 upbm affinity estimate (log intensity, higher = more binding, comparable within an allelic series)
[16]
  binding signal: 9.12 upbm affinity estimate (log intensity, higher = more binding, comparable within an allelic series)
[6]
  binding signal: 8.24 upbm affinity estimate (log intensity, higher = more binding, comparable within an allelic series)
[27]
  binding signal: 9.5 upbm affinity estimate (log intensity, higher = more binding, comparable within an allelic series)
[17]
  binding signal: 9.18 upbm affinity estimate (log intensity, higher = more binding, comparable within an allelic series)

## CCCCCAGA
[1]
  binding signal: 8.56 upbm affinity estimate (log intensity, higher = more binding, comparable within an allelic series)
[2]
  binding signal: 9.67 upbm affinity estimate (log intensity, higher = more binding, comparable within an allelic series)
[3]
  binding signal: 8.41 upbm affinity estimate (log intensity, higher = more binding, comparable within an allelic series)
[4]
  binding signal: 9.59 upbm affinity estimate (log intensity, higher = more binding, comparable within an allelic series)
[5]
  binding signal: 9.69 upbm affinity estimate (log intensity, higher = more binding, comparable within an allelic series)
[6]
  binding signal: 8.47 upbm affinity estimate (log intensity, higher = more binding, comparable within an allelic series)
[7]
  binding signal: 9.54 upbm affinity estimate (log intensity, higher = more binding, comparable within an allelic series)
